Data from PubChem BioAssay AID1159580 (chemical genetic matrix, 2015).
The campaign covered roughly 5,500 compounds. About 2,000 (36%) were called active. Not shown: some 18% with an inconclusive outcome. Rule as the data show it: active = normalized growth mostly below about 0.91 (no sharp cut-off); inconclusive = no clear call, values can overlap the other calls; inactive = mostly above about 0.92. This is one part of the list.

Test: chemical genetic growth profiling, strain panel (AID 1159580);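 also: tested at 20 µM; growth read once vehicle control cultures reached saturation at 30 °C; 1 = growth at the plate median or of vehicle wells; lower values mean less growth of the strain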
Settings: S. cerevisiae deletion strains, growth OD
[1] = locus YAL013W, strain DEP1, hits give low values
[2] = locus YAL040C, strain CLN3, hits give low values
[3] = locus YER002W, strain NOP16, hits give low values
[4] = locus YMR263W, strain SAP30, hits give low values
[5] = locus YNL175C, strain NOP13, hits give low values
[6] = locus YNL197C, strain WHI3, hits give low values
[7] = locus YNL224C, strain SQS1, hits give low values
[8] = locus YOR083W, strain WHI5 (second series), hits give low values
[9] = locus YPL241C, strain CIN2, hits give low values
[10] = locus YGR078C, strain PAC10, hits give low values
[11] = locus YJR075W, strain HOC1, hits give low values
[12] = locus YNL153C, strain GIM3, hits give low values
[13] = locus YNL322C, strain KRE1, hits give low values

Measured: normalized growth

CN1CCCC1CCOC(C)(c1ccccc1)c1ccc(Cl)cc1 (centres undefined)
active: locus YGR229C, strain SMI1, hits give low values 0.714
inactive: [1] 0.981 | [2] 0.986 | locus YCL061C, strain MRC1 (second series), hits give low values 0.982 | locus YDR363W, strain ESC2, hits give low values 0.983 | [3] 1 | [4] 0.955 | [5] 0.995 | [6] 1.03 | [7] 1.01 | [8] 0.986 | [9] 0.996

Brc1ccc([C@H]2CN3CCSC3=N2)cc1
inactive: [2] 1.01 | [3] 1.03 | [10] 1.02 | [11] 0.983 | [12] 0.997 | [5] 1.01 | [6] 1.01 | [7] 1.01 | [13] 0.997 | [8] 1.02

Brc1cccc(C=NCc2ccccc2)c1
active: [1] 0.87 | locus YBR229C, strain ROT2, hits give low values 0.843 | locus YDL101C, strain DUN1, hits give low values 0.888 | locus YDL134C, strain PPH21, hits give low values 0.765 | locus YEL061C, strain CIN8, hits give low values 0.621 | [10] 0.847 | locus YHR030C, strain SLT2, hits give low values 0.198 | locus YHR087W, strain rtc3, hits give low values 0.788 | locus YJL187C, strain SWE1, hits give low values 0.848 | [11] 0.719 | locus YLR039C, strain RIC1, hits give low values 0.242 | locus YLR085C, strain ARP6, hits give low values 0.333 | locus YLR262C, strain YPT6, hits give low values 0.23 | locus YML094W, strain GIM5, hits give low values 0.656 | locus YMR219W, strain ESC1, hits give low values 0.92 | [4] 0.883 | locus YNL128W, strain TEP1, hits give low values 0.829 | [12] 0.921 | locus YNL298W, strain CLA4 (second series), hits give low values 0.664 | locus YNR030W, strain Alg12, hits give low values 0.761 | [9] 0.663 | locus YPR135W, strain CTF4, hits give low values 0.366
inactive: locus YDR150W, strain NUM1, hits give low values 0.932 | locus YJR043C, strain POL32, hits give low values 0.954 | locus YLR058C, strain SHM2 (second series), hits give low values 0.961 | [13] 0.983 | locus YPL055C, strain LGE1, hits give low values 0.825
